The supplement of paper PMC6805474
A number with no mark means an inactive call.

Tested on: Schistosoma mansoni schistosomula (NMRI)
Assay: phenotypic severity score (0-4); higher = more antischistosomal effect, active = 2 or more
Settings: 72 h; 10 µM
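For phenotypic severity score (0-4) in this document: visual microscopic scoring of shape, motility and density changes versus 0.5% DMSO solvent controls, one point per descriptor, degeneracy or death scored 4, mean of duplicate wells.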

| Structure (SMILES) | phenotypic severity score |
| --- | --- |
| CC1CCCCN1C(=O)NCCc1coc(-c2ccc(F)cc2)n1 (stereo unspecified) | 0 |
| COc1ccc(S(=O)(=O)Nc2ccc(CN3CCN(C(=O)c4cccc(C#N)c4)CC3)cc2)cc1 | 1 |
| Cc1cc(Cl)c(S(=O)(=O)N2CCCC2)cc1OCC(=O)NC1CCCCC1 | 0 |
| COc1cccc(CC(=O)N2CCC(n3c(C)nc4ccc(F)cc43)CC2)c1 | 1 |
| COc1cc(C2=NCCN2)ccc1-c1cn(-c2cccc(C3=NCCN3)c2)nn1 | 0 |
| O=C(Nc1cccc(Cl)c1)c1cnc(N2CCN(c3ccncc3)CC2)c(Cl)c1 | 4 (active) |
| CC[C@@H]([C@H](C)O)n1ncn(-c2ccc(N3CCN(c4ccc(OC[C@@H]5CO[C@@](Cn6cncn6)(c6ccc(F)cc6F)C5)cc4)CC3)cc2)c1=O | 4 (active) |
| NC(=O)c1cc(Br)ccc1OCCOc1ccccc1 | 2 (active) |
| Cc1noc(C)c1C(=O)N1CCCC(c2[nH]c3c(C)cccc3c2-c2ccncc2)C1 (stereo unspecified) | 4 (active) |
| Cc1cc(Nc2ccncc2)n2nc(C)c(-c3ccccc3Cl)c2n1 | 0 |
| Nc1ncnc2c1ncn2[C@@H]1O[C@H](COS(=O)(=O)NC(=O)c2ccccc2O)[C@@H](O)[C@H]1O | 0 |
| CC(C)C(NC(=O)Cc1cccc2ccccc12)C(=O)Nc1cccc(C#N)c1 (stereo unspecified) | 0 |
| C[C@H]1COc2c(N3CCN(C)CC3)c(F)cc3c(=O)c(C(=O)O)cn1c23 | 0 |
| O=C(c1cc2ccccc2o1)N1CCN(Cc2ccc3c(c2)OCO3)CC1 | 0 |
| Cc1cnc(N2CCN[C@@H](Cc3ccccc3)C2)nc1Oc1ccc(-n2ccnc2)cc1 | 4 (active) |
| CCCNC(=O)N1CCC2(CC1)CC(=O)c1cc(C)ccc1O2 | 0 |
| COc1ccc2nc(C)cc(OCC(=O)Nc3ccccc3OC)c2c1 | 0 |
| COc1cc(NC(=O)Cc2nn(C)c(=O)c3ccccc23)ccc1Cl | 0 |
| O=C(Nc1cccnc1)c1c(O)c2cccc3c2n(c1=O)CC3 | 0 |

| Structure (SMILES) | phenotypic severity score |
| --- | --- |
| OCc1ccc(-c2cncc(Nc3cccc(Cl)c3)c2)cc1 | 0 |
| CC(=O)N(CCN(C(=O)c1ccc(F)cc1)c1ccccc1)c1ccccc1 | 0 |
| CCCCc1ccc(NC(=O)Nc2ccc(O[C@H]3CCCC[C@@H]3N(C)c3ccccc3)c(F)c2)cc1 | 0 |
| CCc1c(C)nc(-n2nc(C)cc2NC(=O)c2ccccc2SC)[nH]c1=O | 3 (active) |
| CC(C)(C)C(=O)N(CCCCCCN1C[C@H](O)[C@@H](O)[C@H](O)[C@H]1CO)C1CCCCCC1 | 4 (active) |
| O=C(NC1CC1)c1ccc(N2CCC(Cc3ccccc3)CC2)nc1 | 0 |
| Cc1cc(O)nc(-n2nc(C)cc2C)n1 | 0 |
| CCc1ccccc1-n1c(C)cn2c3c(=O)n(C(C(=O)OC)C(C)C)c(=O)n(C)c3nc12 (stereo unspecified) | 0 |
| COc1ccc(N(CCc2cccc(C)n2)C(=O)C2CCCCC2)cc1 | 1 |
| CCc1cc(=O)n(C)c(SC(C)C(=O)Nc2ccc(F)cc2)n1 (stereo unspecified) | 1 |
| CO[C@@H](C(=O)N1Cc2[nH]nc(NC(=O)c3ccc(N4CCN(C)CC4)cc3)c2C1)c1ccccc1 | 0 |
| CN1CCCN(C(c2ccccc2)c2ccc(Cl)cc2)CC1 (stereo unspecified) | 0 |
| Cc1cc(Cl)ccc1NC(=O)CCc1ccc(S(=O)(=O)NCC(C)C)cc1 | 0 |
| O=C(Nc1ccc(N2CCNCC2)nc1)c1oc(-c2ccccc2)nc1C(F)(F)F | 0 |
| Cc1cccc(Cn2ccc(NC(=O)c3ccc4c(c3)OCO4)n2)c1 | 0 |
| CS(=O)(=O)c1ccccc1C(=O)N(Cc1ccccc1)c1ccccc1 | 0 |
| COC(=O)c1c(NC(=O)c2cc3ccccc3oc2=O)sc2c1CCN(Cc1ccccc1)C2 | 2 (active) |
| Cc1ccccc1CN1CCC(O)(c2ccc(Cl)c(C(F)(F)F)c2)CC1 | 1 |
| c1ccc(Oc2ccc(-c3cc(N4CCNCC4)[nH]n3)cc2)cc1 | 2 (active) |

Tested on: Schistosoma mansoni schistosomula (Liberian)
Assay: drug effect (1 - score/DMSO control score) (fraction); higher = more antischistosomal effect, active = 0.5 or more; extreme values may be limits of the assay
Settings: 24 h; 10 µM
Method in brief: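 Schistosomula of the Liberian strain of Schistosoma mansoni were mechanically transformed from cercariae, pre-incubated for at least 12 h, and placed at 50 per well in flat-bottom 96-well plates with Medium 199 containing 5% FCS. Compounds were tested in duplicate at 10 µM at 37 °C and 5% CO2, alongside wells holding 0.1% DMSO. Parasites were scored visually at 10× after 24, 48 and 72 h on a quarter-point scale running from 3 (normal) to 0 (dead). Drug effect came from the mean test-well score relative to the mean DMSO-well score, with negative values set to zero and plates accepted only when the DMSO wells averaged at least 2.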

| Structure (SMILES) | drug effect |
| --- | --- |
| CC1CCCCN1C(=O)NCCc1coc(-c2ccc(F)cc2)n1 (stereo unspecified) | 0.0909 |
| COc1ccc(S(=O)(=O)Nc2ccc(CN3CCN(C(=O)c4cccc(C#N)c4)CC3)cc2)cc1 | 0.1 |
| Cc1cc(Cl)c(S(=O)(=O)N2CCCC2)cc1OCC(=O)NC1CCCCC1 | 0.1 |
| COc1cccc(CC(=O)N2CCC(n3c(C)nc4ccc(F)cc43)CC2)c1 | 0.1 |
| COc1cc(C2=NCCN2)ccc1-c1cn(-c2cccc(C3=NCCN3)c2)nn1 | 0.25 |
| O=C(Nc1cccc(Cl)c1)c1cnc(N2CCN(c3ccncc3)CC2)c(Cl)c1 | 0.8 (active) |
| CC[C@@H]([C@H](C)O)n1ncn(-c2ccc(N3CCN(c4ccc(OC[C@@H]5CO[C@@](Cn6cncn6)(c6ccc(F)cc6F)C5)cc4)CC3)cc2)c1=O | 0.2 |
| NC(=O)c1cc(Br)ccc1OCCOc1ccccc1 | < 0 |
| Cc1noc(C)c1C(=O)N1CCCC(c2[nH]c3c(C)cccc3c2-c2ccncc2)C1 (stereo unspecified) | 0.35 |
| Cc1cc(Nc2ccncc2)n2nc(C)c(-c3ccccc3Cl)c2n1 | 0.1 |
| Nc1ncnc2c1ncn2[C@@H]1O[C@H](COS(=O)(=O)NC(=O)c2ccccc2O)[C@@H](O)[C@H]1O | 0.1 |
| CC(C)C(NC(=O)Cc1cccc2ccccc12)C(=O)Nc1cccc(C#N)c1 (stereo unspecified) | 0.15 |
| C[C@H]1COc2c(N3CCN(C)CC3)c(F)cc3c(=O)c(C(=O)O)cn1c23 | 0.0455 |
| O=C(c1cc2ccccc2o1)N1CCN(Cc2ccc3c(c2)OCO3)CC1 | 0.182 |
| Cc1cnc(N2CCN[C@@H](Cc3ccccc3)C2)nc1Oc1ccc(-n2ccnc2)cc1 | 0.3 |
| CCCNC(=O)N1CCC2(CC1)CC(=O)c1cc(C)ccc1O2 | 0.1 |
| COc1ccc2nc(C)cc(OCC(=O)Nc3ccccc3OC)c2c1 | 0.2 |
| COc1cc(NC(=O)Cc2nn(C)c(=O)c3ccccc23)ccc1Cl | 0.105 |
| O=C(Nc1cccnc1)c1c(O)c2cccc3c2n(c1=O)CC3 | 0.182 |

| Structure (SMILES) | drug effect |
| --- | --- |
| OCc1ccc(-c2cncc(Nc3cccc(Cl)c3)c2)cc1 | 0.1 |
| CC(=O)N(CCN(C(=O)c1ccc(F)cc1)c1ccccc1)c1ccccc1 | 0.1 |
| CCCCc1ccc(NC(=O)Nc2ccc(O[C@H]3CCCC[C@@H]3N(C)c3ccccc3)c(F)c2)cc1 | 0.111 |
| CCc1c(C)nc(-n2nc(C)cc2NC(=O)c2ccccc2SC)[nH]c1=O | 0.273 |
| CC(C)(C)C(=O)N(CCCCCCN1C[C@H](O)[C@@H](O)[C@H](O)[C@H]1CO)C1CCCCCC1 | 0.25 |
| O=C(NC1CC1)c1ccc(N2CCC(Cc3ccccc3)CC2)nc1 | 0.1 |
| Cc1cc(O)nc(-n2nc(C)cc2C)n1 | 0.15 |
| CCc1ccccc1-n1c(C)cn2c3c(=O)n(C(C(=O)OC)C(C)C)c(=O)n(C)c3nc12 (stereo unspecified) | 0.15 |
| COc1ccc(N(CCc2cccc(C)n2)C(=O)C2CCCCC2)cc1 | 0.15 |
| CCc1cc(=O)n(C)c(SC(C)C(=O)Nc2ccc(F)cc2)n1 (stereo unspecified) | 0.135 |
| CO[C@@H](C(=O)N1Cc2[nH]nc(NC(=O)c3ccc(N4CCN(C)CC4)cc3)c2C1)c1ccccc1 | 0.15 |
| CN1CCCN(C(c2ccccc2)c2ccc(Cl)cc2)CC1 (stereo unspecified) | 0.455 |
| Cc1cc(Cl)ccc1NC(=O)CCc1ccc(S(=O)(=O)NCC(C)C)cc1 | 0.2 |
| O=C(Nc1ccc(N2CCNCC2)nc1)c1oc(-c2ccccc2)nc1C(F)(F)F | 0.0811 |
| Cc1cccc(Cn2ccc(NC(=O)c3ccc4c(c3)OCO4)n2)c1 | 0.0556 |
| CS(=O)(=O)c1ccccc1C(=O)N(Cc1ccccc1)c1ccccc1 | 0.182 |
| COC(=O)c1c(NC(=O)c2cc3ccccc3oc2=O)sc2c1CCN(Cc1ccccc1)C2 | 0.4 |
| Cc1ccccc1CN1CCC(O)(c2ccc(Cl)c(C(F)(F)F)c2)CC1 | 0.1 |
| c1ccc(Oc2ccc(-c3cc(N4CCNCC4)[nH]n3)cc2)cc1 | 0.05 |
